Test results published in ChEMBL document CHEMBL4513216, “Probing the Open Global Health Chemical Diversity Library for Multistage-Active Starting Points for Next-Generation Antimalarials” (ACS Infect Dis, 2020).
Among all 69,000 compounds or so, about 8,600 (12%) showed an effect of 50% or more. This excerpt belongs to a sample that is enriched for strong results.

The compounds below were run on Plasmodium berghei (assay: Screen against P. berghei liver stage (PbLuc), transformed with Luciferase, at 10uM). Conditions: tested at 10 uM.
Format: functional, HepG2

SMILES	INHIBITION [%]
N#Cc1cc2c(nc1SCc1cc(O)nc(O)n1)CCCCC2	66.4
COCCO[C@H]1CCN(Cc2cccs2)[C@H]1Cc1cccnc1	32.7
COC(C)(CNS(=O)(=O)c1cccnc1)c1ccccc1F (stereo not given)	12.1
O=c1cc(CN2CC[C@@]3(O)CCCC[C@H]3C2)c2cccc3c2n1CCC3	42.1
Cc1ncnc(NCC(C)N(C)c2ccccc2)c1C (stereo not given)	68.6
CC(=O)c1cnc(NCCCN2CCOCC2)nc1C	-4.96
Cn1cc(CCNC(=O)c2cc3ccccc3nc2N2CCCC2)cn1	59.4
COCC1c2nnn(C)c2CCN1C(=O)COc1ccccc1C (stereo not given)	22.2
Cc1ccccc1-n1c(O)cc(C)c(C#N)c1=O	3.84
Cc1ccc(CN2CCCC3(CCCC(=O)N3C)C2)s1 (stereo not given)	4.98
O=C(c1ncoc1C1CC1)N1CCN(CCOc2ccccc2)CC1	26.7
CC(C)CN1CCC2(C=C(C(=O)N3CCCC3)c3ccccc32)CC1	-17
Cc1ccccc1-n1c(C)cc(=O)[nH]c1=O	33.4
CCN1CCN(C(=O)NCc2cccc(-c3cnn(C)c3)c2)CC1	50.1
Cn1nccc1CCC(=O)NC1CCCN(c2ccccn2)C1 (stereo not given)	25.05
CCN(CC)Cc1cc(C(=O)N2CCCC(CC)(C(=O)O)C2)c(C)o1 (stereo not given)	29.9
CN(C)C(C(=O)NC1(CO)CCCC1)c1ccc(F)cc1 (stereo not given)	31.3
CNCC(=O)Nc1ccc(-c2cnc(NCCS(C)(=O)=O)nc2)cc1	54.5
COCc1cnc2n1CCN(Cc1cccnc1)C2C (stereo not given)	-0.182
NC(=O)CCCNC(=O)Cc1csc(Cc2ccccn2)n1	46.6
O=C1CCCCCN1Cc1nc(C2(c3ccc(F)cc3)CCOC2)no1 (stereo not given)	-26.8
CNC(=O)c1cc2c(nc1NCC(C)C)CCN(CCOC)CC2	21.1
COc1cc(CNCc2ccc(NC(=O)NC(C)C)cc2)cc(OC)c1	60
CC(=O)N1CCC(c2cncc(N3CCC(O)C3)n2)CC1 (stereo not given)	23.9
O=C(O)c1ccccc1-c1ccc(CN2CCC(CO)C2)cc1 (stereo not given)	-12.3
Cc1ccnc(NCCCN2CCc3ccccc32)n1	3.58
NC(=O)C(NCc1ccc(Cl)s1)c1ccccc1 (stereo not given)	-22.6
Cc1ncsc1CN(C)C(=O)CC1CCOc2ccccc21 (stereo not given)	-1.35

SMILES	INHIBITION [%]
COCC(=O)N1CCN(c2cc(C)nc(C3CCCN3C(C)=O)c2)CC1 (stereo not given)	32.3
COCC(C)N1CCN(CCc2ccc3c(c2)CCO3)CC1 (stereo not given)	51.9
COCCC1COC2(CCN(C(=O)c3cccnc3)CC2)C1 (stereo not given)	34.6
CC(C)(C)c1nnc(CN(Cc2cccs2)CC2CCCO2)o1 (stereo not given)	44
CCCc1nc(N2CCSCC2)c2c(n1)c(C)nn2CC	-3.47
CC(C)(C)c1csc(CN2CCN(S(=O)(=O)c3cccnc3)CC2)n1	29
Cc1cc(C(=O)NCC2CCC3(CC2)OCCO3)[nH]n1	41.4
Cc1c(I)cccc1C(=O)NCc1ncc[nH]1	57
CCn1ncc(CN2CCCC(C(=O)c3ccc(Cl)cc3)C2)c1C (stereo not given)	18.5
CC(O)CN1CCN(C(=O)CCOC(C)C)CC1 (stereo not given)	8.05
CC(CNC(=O)CCCn1cncn1)N1CCc2ccccc2C1 (stereo not given)	69.7
Cn1cc(CN2CCCC23CCN(C(=O)c2ccccc2)CC3)cn1	-9.18
CN1CCNC(=O)C12CCN(C(=O)c1ccc3[nH]c(=O)[nH]c3c1)CC2	38.2
Cn1ncc(C(=O)N2CCOCC2)c1Cl	0.57
O=C(CN1CC(n2cccn2)C1)NCCC1=CCCCC1	-77.3
Cc1cccc(N2N=C(C(=O)NC(C)CCc3ccco3)CCC2=O)c1 (stereo not given)	12.4
CCN(CC)C(=O)Cn1ccc2cc(NC(=O)COC)ccc21	-7.267
COCCOCC(=O)N1CCC2(CCCN(C3CCOCC3)C2=O)C1 (stereo not given)	-7.7
CC(C)(C)C(=O)N1C[C@H](c2ccsc2)[C@H]2CN(Cc3cccs3)CC[C@H]21	54.6
CN1[C@H](CN2CCCC2)C[C@@H]2CN(C(=O)c3cccn3C)CC[C@@H]21	14.1
Cc1cn2c(n1)CCC(NC(=O)CCCOCc1ccccc1)C2 (stereo not given)	53.4
COC(=O)NCCCn1ccnc1-c1ccccc1	-17.4
CC(OCC1CC1)C(=O)NCc1ccc(Cn2ccnc2)cc1 (stereo not given)	30.1
C[C@H]1C[C@@H]2CCN(C(=O)c3cnccn3)C[C@H]2O1	7.31
COc1ccc(C(=O)NCc2cc(N3CCOCC3)ncn2)o1	8.11
Cc1cccc(CN2C[C@@H]3CN(C(=O)C4CC=CC4)C[C@@H]3C2=O)n1	14.9
O=C([C@H]1C[C@H]2[C@H](CCN2Cc2cccs2)O1)N1CCOCC1	24.8
